{
  "source": "the supplement of paper PMC10681739",
  "data": [
    {"molecular_target": "RUNX1 (UniProt Q01196)", "sequence (Q01196 whole entry)": "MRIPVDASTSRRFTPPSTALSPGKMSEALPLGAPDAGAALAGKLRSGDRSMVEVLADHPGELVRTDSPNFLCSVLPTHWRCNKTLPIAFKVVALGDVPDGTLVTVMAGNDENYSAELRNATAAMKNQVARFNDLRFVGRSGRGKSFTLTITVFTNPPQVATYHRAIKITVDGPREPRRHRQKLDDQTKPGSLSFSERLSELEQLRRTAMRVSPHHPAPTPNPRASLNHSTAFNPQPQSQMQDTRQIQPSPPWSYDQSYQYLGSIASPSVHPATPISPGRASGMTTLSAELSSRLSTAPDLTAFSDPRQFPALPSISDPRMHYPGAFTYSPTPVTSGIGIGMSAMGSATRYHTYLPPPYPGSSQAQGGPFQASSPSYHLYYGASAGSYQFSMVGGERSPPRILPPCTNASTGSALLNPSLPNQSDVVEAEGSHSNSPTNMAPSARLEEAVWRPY", "assay": "RUNX1 binding intensity (PBM fluorescence), RUNX1 alone (arbitrary fluorescence units); higher = stronger binding", "conditions": "RUNX1 concentration 2 nM; ETS1 concentration 0 nM", "procedure": "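Cooperative gcPBM on 36-bp genomic probes with neighbouring ETS1 and RUNX1 sites. Recombinant human RUNX1 (2 nM) was incubated alone or with ETS1 (25 nM) and detected with anti-RUNX1 antibody plus Alexa488 secondary. Values are medians over 4 replicate spots; the RUNX1+ETS1 data were normalised to the RUNX1-only data. The probes sit in constant array flanks that are not printed.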", "values": [
      {"sequence": "GGGGCGGCTTCCGGCGGCGTGACCTGACCGCAAGAG", "RUNX1 binding intensity": 2950},
      {"sequence": "CCAGCCACTTCCGCTCGTCCGCCTAATACCGCGCCT", "RUNX1 binding intensity": 1420},
      {"sequence": "ACAAAGAAACCTACATCCTAAGCCACAGAATACAGC", "RUNX1 binding intensity": 930},
      {"sequence": "CACCGCCGGAGTCCCGGATGTGGTTGCTAGGGCAGC", "RUNX1 binding intensity": 767},
      {"sequence": "GCAGCCCAGCTTCCTGCAGACCAAAACCACAAGCAG", "RUNX1 binding intensity": 1390},
      {"sequence": "GCTCCCTGGACAGGATGTGGTGCCGAGTAAACAGCT", "RUNX1 binding intensity": 645},
      {"sequence": "AACAAAGAGAGAGGAAGTGGGTTGGGCGGGGGGGGT", "RUNX1 binding intensity": 1010},
      {"sequence": "TGCAGTCGTGAAAAAGGAAGTGGTTAAAGTGGATAC", "RUNX1 binding intensity": 836},
      {"sequence": "AGGGACCCGGATGTCTGGTCTGCGGCTGCTCCTCTA", "RUNX1 binding intensity": 756},
      {"sequence": "GCTGATAAAACAGGATGTGGTAAAGAAGCCGGCCAA", "RUNX1 binding intensity": 817},
      {"sequence": "CCCAAGCTACGGAAGTTAAACCTCAAACATGAAATC", "RUNX1 binding intensity": 1040},
      {"sequence": "ACCCCGGAAGTGTGGGCGCGGCTGCGGTTTAACCCG", "RUNX1 binding intensity": 2220},
      {"sequence": "CCGGTCCGCTCGCCGGAAATGCGGGCTCTCCTGCCG", "RUNX1 binding intensity": 815},
      {"sequence": "CAGAGAGAGGCCACATCCCTGTGGTCACACATACCC", "RUNX1 binding intensity": 980},
      {"sequence": "CTCCTTCCTGTGTGTTACTCTTAAAAACCACAGAGG", "RUNX1 binding intensity": 1230},
      {"sequence": "GAGGGTTGCTGGGGGGAAGTGTGGTAAATCTTTTCC", "RUNX1 binding intensity": 938},
      {"sequence": "GCGCCAGTCACCGTTTCCTGTGGTTTGCTGCCCGCC", "RUNX1 binding intensity": 1050},
      {"sequence": "GGTTTAACGTTTCCGGTTTGTGGCTAGTTTCTTGTC", "RUNX1 binding intensity": 1060},
      {"sequence": "GGTCTCTGCTTCCGGTCCTTGTGGTAGCACCTCTGT", "RUNX1 binding intensity": 936},
      {"sequence": "GGGAACTGGGGAAGGGGATGTGGTAACCAGAACCAC", "RUNX1 binding intensity": 869},
      {"sequence": "GGGCCAGAGACGCCGGAAGTGACCGCGCGGTGCGCC", "RUNX1 binding intensity": 729},
      {"sequence": "GCCTGCAGCTTCTTCCTGTGGCTTCTGCATCTCAGG", "RUNX1 binding intensity": 783},
      {"sequence": "GACCGAGAGGAAGCAGCAAGGATCCTGCGGTTCCAG", "RUNX1 binding intensity": 821},
      {"sequence": "CCAAGCACTTCCTGCTGTTAGCTTTGTGGGCTGAGT", "RUNX1 binding intensity": 860},
      {"sequence": "CAACAACCGGAAGTGGGGCGGGCCGCAGTACCCGCC", "RUNX1 binding intensity": 701},
      {"sequence": "AGACGGTAGGCCAGGAAACCGCAGGCCCCTGCCGGG", "RUNX1 binding intensity": 6110},
      {"sequence": "ACACTGGCCGGAAGGGGCGGGACCGCGAGTTAAGAG", "RUNX1 binding intensity": 791},
      {"sequence": "ACGTTTCGGGGTTTCCGGGCCAGCGGTTTCGGGCGC", "RUNX1 binding intensity": 937},
      {"sequence": "TGCTCAAATGCAGGATGTGGTCTGAGAGTTTCTCCT", "RUNX1 binding intensity": 693},
      {"sequence": "TAAGGATGTGTGGCTTCCAGATCAAAAACCGCAAAA", "RUNX1 binding intensity": 7590},
      {"sequence": "CAGATTCAAGGAAGTGGTGGTGGTTTGGTGTCGTTG", "RUNX1 binding intensity": 755},
      {"sequence": "TGCCGGGCCCCGGATGTCACCGCAGCCGCCATCTTA", "RUNX1 binding intensity": 968},
      {"sequence": "ACATTCTTCCGGTTGGACCTCCGCGGTCAGCGCTGT", "RUNX1 binding intensity": 1110},
      {"sequence": "ATCTTGGCCCATATCCTGTGGTGTTCTGCTAGAGGT", "RUNX1 binding intensity": 791},
      {"sequence": "TACCAACAGGAATCTTTGGGGTCTAAACCGCAAACA", "RUNX1 binding intensity": 3800},
      {"sequence": "TAAAACACCAGGAAACTCTGTGGTGAGTGGGAGGTG", "RUNX1 binding intensity": 1060},
      {"sequence": "GAGCCCAACCGGCATCCGTCGCGGTTGGACGTGGGC", "RUNX1 binding intensity": 761},
      {"sequence": "CTCGTGCGTCACTTCCGCCCCGCAGACCCGCCCACT", "RUNX1 binding intensity": 1050},
      {"sequence": "TGGAAGGCCGGAAAAGGTTTACCACCACACTCCGGT", "RUNX1 binding intensity": 791},
      {"sequence": "CCCAGGCTTCCGGGTTGAATATGTGGGCTGAGGCGA", "RUNX1 binding intensity": 819}
    ]},
    {"molecular_target": "T1, ETS1 (UniProt P14921)", "T1 sequence": "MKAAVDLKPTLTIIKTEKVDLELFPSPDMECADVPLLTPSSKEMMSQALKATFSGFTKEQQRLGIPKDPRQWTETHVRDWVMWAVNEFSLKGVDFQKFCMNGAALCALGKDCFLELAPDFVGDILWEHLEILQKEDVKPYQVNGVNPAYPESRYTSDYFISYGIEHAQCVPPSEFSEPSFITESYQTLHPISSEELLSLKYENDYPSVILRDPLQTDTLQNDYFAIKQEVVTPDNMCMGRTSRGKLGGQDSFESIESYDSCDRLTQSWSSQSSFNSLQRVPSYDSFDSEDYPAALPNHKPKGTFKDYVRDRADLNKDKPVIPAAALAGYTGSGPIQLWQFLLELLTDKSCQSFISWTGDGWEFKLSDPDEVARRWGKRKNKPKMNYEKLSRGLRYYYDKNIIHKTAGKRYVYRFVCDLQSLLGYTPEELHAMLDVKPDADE", "assay": "ETS1 binding intensity (PBM fluorescence) in presence of RUNX1, normalised to ETS1-only experiment (arbitrary fluorescence units); higher = stronger binding", "conditions": "ETS1 concentration 1 nM; RUNX1 concentration 25 nM", "values": [
      {"sequence": "GGGGCGGCTTCCGGCGGCGTGACCTGACCGCAAGAG", "ETS1 binding intensity": 4920},
      {"sequence": "CCAGCCACTTCCGCTCGTCCGCCTAATACCGCGCCT", "ETS1 binding intensity": 2430},
      {"sequence": "ACAAAGAAACCTACATCCTAAGCCACAGAATACAGC", "ETS1 binding intensity": 523},
      {"sequence": "CACCGCCGGAGTCCCGGATGTGGTTGCTAGGGCAGC", "ETS1 binding intensity": 14900},
      {"sequence": "GCAGCCCAGCTTCCTGCAGACCAAAACCACAAGCAG", "ETS1 binding intensity": 2540},
      {"sequence": "GCTCCCTGGACAGGATGTGGTGCCGAGTAAACAGCT", "ETS1 binding intensity": 5380},
      {"sequence": "AACAAAGAGAGAGGAAGTGGGTTGGGCGGGGGGGGT", "ETS1 binding intensity": 1990},
      {"sequence": "TGCAGTCGTGAAAAAGGAAGTGGTTAAAGTGGATAC", "ETS1 binding intensity": 9240},
      {"sequence": "AGGGACCCGGATGTCTGGTCTGCGGCTGCTCCTCTA", "ETS1 binding intensity": 2120},
      {"sequence": "GCTGATAAAACAGGATGTGGTAAAGAAGCCGGCCAA", "ETS1 binding intensity": 18000},
      {"sequence": "CCCAAGCTACGGAAGTTAAACCTCAAACATGAAATC", "ETS1 binding intensity": 1420},
      {"sequence": "ACCCCGGAAGTGTGGGCGCGGCTGCGGTTTAACCCG", "ETS1 binding intensity": 15900},
      {"sequence": "CCGGTCCGCTCGCCGGAAATGCGGGCTCTCCTGCCG", "ETS1 binding intensity": 10400},
      {"sequence": "CAGAGAGAGGCCACATCCCTGTGGTCACACATACCC", "ETS1 binding intensity": 590},
      {"sequence": "CTCCTTCCTGTGTGTTACTCTTAAAAACCACAGAGG", "ETS1 binding intensity": 1780},
      {"sequence": "GAGGGTTGCTGGGGGGAAGTGTGGTAAATCTTTTCC", "ETS1 binding intensity": 475},
      {"sequence": "GCGCCAGTCACCGTTTCCTGTGGTTTGCTGCCCGCC", "ETS1 binding intensity": 3010},
      {"sequence": "GGTTTAACGTTTCCGGTTTGTGGCTAGTTTCTTGTC", "ETS1 binding intensity": 12500},
      {"sequence": "GGTCTCTGCTTCCGGTCCTTGTGGTAGCACCTCTGT", "ETS1 binding intensity": 5180},
      {"sequence": "GGGAACTGGGGAAGGGGATGTGGTAACCAGAACCAC", "ETS1 binding intensity": 2600},
      {"sequence": "GGGCCAGAGACGCCGGAAGTGACCGCGCGGTGCGCC", "ETS1 binding intensity": 18400},
      {"sequence": "GCCTGCAGCTTCTTCCTGTGGCTTCTGCATCTCAGG", "ETS1 binding intensity": 3930},
      {"sequence": "GACCGAGAGGAAGCAGCAAGGATCCTGCGGTTCCAG", "ETS1 binding intensity": 1990},
      {"sequence": "CCAAGCACTTCCTGCTGTTAGCTTTGTGGGCTGAGT", "ETS1 binding intensity": 1020},
      {"sequence": "CAACAACCGGAAGTGGGGCGGGCCGCAGTACCCGCC", "ETS1 binding intensity": 15800},
      {"sequence": "AGACGGTAGGCCAGGAAACCGCAGGCCCCTGCCGGG", "ETS1 binding intensity": 3730},
      {"sequence": "ACACTGGCCGGAAGGGGCGGGACCGCGAGTTAAGAG", "ETS1 binding intensity": 2380},
      {"sequence": "ACGTTTCGGGGTTTCCGGGCCAGCGGTTTCGGGCGC", "ETS1 binding intensity": 1140},
      {"sequence": "TGCTCAAATGCAGGATGTGGTCTGAGAGTTTCTCCT", "ETS1 binding intensity": 6550},
      {"sequence": "TAAGGATGTGTGGCTTCCAGATCAAAAACCGCAAAA", "ETS1 binding intensity": 3920},
      {"sequence": "CAGATTCAAGGAAGTGGTGGTGGTTTGGTGTCGTTG", "ETS1 binding intensity": 1370},
      {"sequence": "TGCCGGGCCCCGGATGTCACCGCAGCCGCCATCTTA", "ETS1 binding intensity": 6730},
      {"sequence": "ACATTCTTCCGGTTGGACCTCCGCGGTCAGCGCTGT", "ETS1 binding intensity": 1710},
      {"sequence": "ATCTTGGCCCATATCCTGTGGTGTTCTGCTAGAGGT", "ETS1 binding intensity": 843},
      {"sequence": "TACCAACAGGAATCTTTGGGGTCTAAACCGCAAACA", "ETS1 binding intensity": 2160},
      {"sequence": "TAAAACACCAGGAAACTCTGTGGTGAGTGGGAGGTG", "ETS1 binding intensity": 1220},
      {"sequence": "GAGCCCAACCGGCATCCGTCGCGGTTGGACGTGGGC", "ETS1 binding intensity": 490},
      {"sequence": "CTCGTGCGTCACTTCCGCCCCGCAGACCCGCCCACT", "ETS1 binding intensity": 2940},
      {"sequence": "TGGAAGGCCGGAAAAGGTTTACCACCACACTCCGGT", "ETS1 binding intensity": 3690},
      {"sequence": "CCCAGGCTTCCGGGTTGAATATGTGGGCTGAGGCGA", "ETS1 binding intensity": 415}
    ]}
  ]
}
